# In PubChem BioAssay (EPA / NIEHS):
# Several values for one entry are separate records, joined by “and”; a condition that tells them apart may be missing. Equal entries are not always repeated. Activity calls are given as the source filed them. How the source made its calls: active means hit-call score of the fitted dose curve at least 0.9, where 1 is the maximum; inactive means score below 0.9.
# Read-out: Intercellular Adhesion Molecule 1 (ICAM1), ICAM1 (gene 3383)
# Assay: BSK_KF3CT_ICAM1: BioMAP Diversity Plus: KF3CT Assay for Intercellular Adhesion Molecule 1 (ICAM1) Biomarker Activity (AID 2283067)
# Details: primary human keratinocytes with fibroblasts; actives raise or lower the signal
# Description: BSK_KF3CT is a cell-based, multiplexed-readout assay that uses keratinocytes and foreskin fibroblasts, a human skin primary cell co-culture, with measurements taken at 24 hours after chemical dosing in a 96-well plate.BSK_KF3CT_ICAM1 is an assay component measured in the BSK_KF3CT assay. It measures ICAM-1 antibody related to regulation of gene expression using ELISA technology.Data from the assay component BSK_KF3CT_ICAM1 was analyzed into 1 assay endpoint. This assay endpoint, BSK_KF3CT_ICAM1, was analyzed with bidirectional fitting relative to DMSO as the negative control and baseline of activity. Using a type of binding reporter, gain or loss-of-signal activity can be used to understand changes in the signaling as they relate to the gene ICAM1. Furthermore, this assay endpoint can be referred to as a primary readout, because this assay has produced multiple assay endpoints where this one serves a signaling function. To generalize the intended target to other relatable targets, this assay endpoint is annotated to the cell adhesion molecules intended target family, where the subfamily is Immunoglobulin CAM.
# The levels of cell surface (or secreted, indicated by the prefix "s") biomarker endpoints were measured by ELISA. Overt cytotoxicity to cells in confluent adherent cultures (all systems other than the BT system) was assessed by measuring total protein levels using sulforhodamine B (SRB) staining in parallel cultures at the time of biomarker measurements, indicated as SRB endpoints. For proliferation assays for adherent cell types, individual cell types are cultured at sub-confluence and relative cell numbers quantified by SRB staining at time points optimized for each system (48 h: 3C and CASM3C systems; 72 h: BT and HDF3CGF systems; 96 h: SAg system). SRB was performed by staining cells with 0.1% SRB after fixation with 10% TCA and reading wells at 560 nm.Viability and proliferation of PBMC (T cells) was quantified by Alamar Blue reduction for the SAg and BT systems. For PBMC viability (referred to as PBMC Cytotoxicity within the assay endpoint names), cells were plated (75,000/well in a 96-well plate) and then chemical samples added for 1 h before addition of activators, SEB and TSST-1 (20 ng/mL final concentration each). Cells were incubated for 90 h. Then, Alamar Blue (20 uL/well) (Invitrogen, Cat DAL1100) was added for 6 h, and the plates were read with a fluorescence microplate reader at 546/580 nm (excitation/emission). For PBMC proliferation, cells were plated and activated as above but incubated for only 16 h prior to addition of Alamar Blue. Plates were read after 6 h.
Compound,outcome,AC50
CCOC(=O)COc1cc(-c2nn(C)c(OC(F)F)c2Cl)c(F)cc1Cl,inactive,
CCOP(=S)(OCC)Oc1ccc2c(C)c(Cl)c(=O)oc2c1,inactive,
CCOP(=S)(OCC)SCCSCC,inactive,
COc1cc(OC)nc(Sc2cccc(Cl)c2C(=O)O)n1,inactive,
CCOP(=O)(OCC)Oc1cc(C)nc(C(C)C)n1,inactive,
CCOP(=S)(OCC)Oc1cc(C)nc(C(C)C)n1,inactive,
C[N+]1(C)CCCCC1,inactive,
CC(C1CC1)C(O)(Cn1cncn1)c1ccc(Cl)cc1 (stereo not given),inactive,
C#CC(C)(C)NC(=O)c1cc(Cl)cc(Cl)c1,inactive,
CCOP(=S)(Oc1cnc(C(C)(C)C)nc1)OC(C)C (stereo not given),inactive,
COP(=O)(NC(C)=O)SC (stereo not given),inactive,
CCCCOC(=O)[C@@H](C)Oc1ccc(Oc2ccc(C#N)cc2F)cc1,inactive,
FC(F)C(F)(F)OCC(Cn1cncn1)c1ccc(Cl)cc1Cl (stereo not given),inactive,
COc1ccc(C(=CC(=O)N2CCOCC2)c2ccc(Cl)cc2)cc1OC,inactive,
CNC(=O)ON=C(SC)C(=O)N(C)C,inactive,
CCc1cccc(C)c1N(C(=O)CCl)C(C)COC (stereo not given),inactive,
O=c1ccc(=O)[nH][nH]1,inactive,
O=[N+]([O-])c1cc(C(F)(F)F)c(Cl)c([N+](=O)[O-])c1Nc1ncc(C(F)(F)F)cc1Cl,,1.15 µM (active) and 9.82 µM (active)
C#CCC1=C(C)C(OC(=O)C2C(C=C(C)C)C2(C)C)CC1=O (stereo not given),inactive,
CCCSP(=O)(OCC)Oc1ccc(Br)cc1Cl (stereo not given),inactive,

Compound,outcome,AC50
O=C(O)c1cc(Oc2ccc(C(F)(F)F)cc2Cl)ccc1[N+](=O)[O-],inactive,
CCCOc1nn(C(=O)NS(=O)(=O)c2ccccc2C(=O)OC)c(=O)n1C,inactive,
CON=C(C(=O)OC)c1ccccc1CON=C(C)c1cccc(C(F)(F)F)c1,inactive,
COc1cccc(C(=O)NN(C(=O)c2cc(C)cc(C)c2)C(C)(C)C)c1C,inactive,
CN(C)NC(=O)CCC(=O)O,inactive,
Nc1nc(N)nc(NC2CC2)n1,inactive,
C[Si](Cn1cncn1)(c1ccc(F)cc1)c1ccc(F)cc1,inactive,
CCC(=O)Nc1ccc(Cl)c(Cl)c1,inactive,
CC1=NNC(=O)N(/N=C/c2cccnc2)C1,inactive,
CSc1nnc(C(C)(C)C)c(=O)n1N,inactive,
Cc1ccn2nc(S(=O)(=O)Nc3c(F)cccc3F)nc2n1,inactive,
CCNc1nc(Cl)nc(NC(C)(C)C#N)n1,inactive,
COP(=O)(OC)SCn1c(=O)oc2cc(Cl)cnc21,,18 µM (active)
CSC1=N[C@@](C)(c2ccccc2)C(=O)N1Nc1ccccc1,inactive,
CCOP(=O)(SC(C)CC)N1CCSC1=O (stereo not given),inactive,
COP(=O)(OC)OC(Br)C(Cl)(Cl)Br (stereo not given),,31.1 µM (active)
CC(C)=CC1C(C(=O)OCN2C(=O)C3=C(CCCC3)C2=O)C1(C)C (stereo not given),inactive,
CCOP(=S)(OCC)OC(Cl)C(Cl)(Cl)Cl (stereo not given),inactive,
CC(=NC#N)N(C)Cc1ccc(Cl)nc1,inactive,
S=C1NCCN1,inactive,
